Assay outcomes (PubChem BioAssay)
Shown is part of a subset that was picked to be rich in hits.
JMJD2E inh: blocks human JMJD2E demethylase activity; 230,000 tested, 1.6% active; B2RXH2; Potency, µM (highest dose often 57.1 µM), inactives show at the top dose activity change, negative = inhibition, actives largely listed as inhibitors; JMJD2E catalytic domain, FDH-coupled NADH fluorescence (FDH is formaldehyde dehydrogenase); AID 2147; active means well fitted inhibition curve with a large enough effect, not every such curve was filed as active; inconclusive means small, poorly fitted or top-dose-only effect, or another doubt; inactive means no such curve, though single readings can be large or run the other way;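 further: 0% = wells with enzyme and -100% = buffer wells without enzyme; nearly all actives have a fitted effect of over 50% in size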
BLM inh-1: Bloom syndrome helicase (human) inhibition. 350,000 tested, 0.2% active. Potency, µM (titrated, usually from 56.1 µM), without a hit: at the highest dose activity change, negative = inhibition, hits mostly inhibitors. recombinant BLM DNA unwinding, fluorescence dequenching. P54132;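 further: plate controls were vehicle for no effect and no enzyme for full effect; nearly all actives have a fitted effect of over 35% in size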
Target sequence (P54132 whole entry, looked up): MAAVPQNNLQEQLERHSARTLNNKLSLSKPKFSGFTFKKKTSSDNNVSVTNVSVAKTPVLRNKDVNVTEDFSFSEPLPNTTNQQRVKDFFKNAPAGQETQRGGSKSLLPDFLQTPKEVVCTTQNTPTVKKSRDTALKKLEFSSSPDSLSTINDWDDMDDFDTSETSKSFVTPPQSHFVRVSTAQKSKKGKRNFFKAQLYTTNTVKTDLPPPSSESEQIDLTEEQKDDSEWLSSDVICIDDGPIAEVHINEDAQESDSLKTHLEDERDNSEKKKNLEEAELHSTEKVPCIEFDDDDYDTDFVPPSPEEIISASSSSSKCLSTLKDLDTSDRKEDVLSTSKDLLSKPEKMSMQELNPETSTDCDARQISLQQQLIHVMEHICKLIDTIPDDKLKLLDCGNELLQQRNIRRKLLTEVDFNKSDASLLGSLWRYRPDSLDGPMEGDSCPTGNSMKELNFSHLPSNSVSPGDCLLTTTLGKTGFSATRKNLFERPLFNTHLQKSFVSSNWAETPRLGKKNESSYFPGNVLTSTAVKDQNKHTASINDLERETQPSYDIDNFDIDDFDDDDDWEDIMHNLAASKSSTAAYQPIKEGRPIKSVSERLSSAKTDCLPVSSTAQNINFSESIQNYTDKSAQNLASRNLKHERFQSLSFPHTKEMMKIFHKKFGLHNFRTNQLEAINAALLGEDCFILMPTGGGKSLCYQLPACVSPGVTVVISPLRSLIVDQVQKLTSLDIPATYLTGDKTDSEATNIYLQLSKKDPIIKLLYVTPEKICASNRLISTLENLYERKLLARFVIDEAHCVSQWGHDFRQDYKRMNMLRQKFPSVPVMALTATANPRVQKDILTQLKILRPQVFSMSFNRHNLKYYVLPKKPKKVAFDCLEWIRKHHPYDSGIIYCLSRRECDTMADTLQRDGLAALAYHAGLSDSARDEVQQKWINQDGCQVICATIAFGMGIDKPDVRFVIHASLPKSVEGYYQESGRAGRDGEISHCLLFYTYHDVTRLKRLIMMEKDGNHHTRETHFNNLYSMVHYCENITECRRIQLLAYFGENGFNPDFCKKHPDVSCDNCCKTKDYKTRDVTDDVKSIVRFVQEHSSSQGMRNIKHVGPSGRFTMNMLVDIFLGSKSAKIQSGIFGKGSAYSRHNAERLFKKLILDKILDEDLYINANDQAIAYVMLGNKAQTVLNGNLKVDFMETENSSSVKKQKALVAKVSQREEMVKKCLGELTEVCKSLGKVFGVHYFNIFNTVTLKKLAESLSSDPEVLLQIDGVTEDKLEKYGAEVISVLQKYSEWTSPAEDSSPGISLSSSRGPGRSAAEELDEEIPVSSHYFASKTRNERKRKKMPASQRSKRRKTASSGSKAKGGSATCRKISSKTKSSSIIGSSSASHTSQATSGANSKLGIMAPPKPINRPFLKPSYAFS
APE1 inh: inhibitors of human APE1 endonuclease | P27695 | recombinant APE1, TAMRA/BHQ-2 abasic DNA cleavage fluorescence | Potency, µM (titrated, usually from 65.8 µM), for inactives: top-dose activity change, negative = inhibition, actives largely listed as inhibitors | 350,000 tested, 0.35% active | AID 2517;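 further: plate controls were vehicle for no effect and reference inhibitor for full effect; nearly all actives have a fitted effect of over 55% in size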
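Readout is kinetic fluorescence (ex 525, em 598 nm) from cleavage of 50 nM TAMRA/BHQ-2 THF abasic duplex by 0.75 nM APE1, compound added 15 min beforehand at RT.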
L3MBTL1 inh-1: blocks human L3MBTL1. Q9Y468. 230,000 tested, 0.66% active. AlphaScreen L3MBTL1–H3K9me1 peptide binding. Potency, µM (doses to about 57.1 µM), for the others: at the top dose activity, negative = inhibition, usual class: inhibitors; further: on the % scale 0 is the no-effect control and ±100 the full control effect; nearly all actives have a fitted effect of over 60% in size
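First, the protein-peptide complex forms for 30 min at room temperature (L3MBTL1 50 nM, biotinylated H3K9me1 peptide 75 nM). Next, compounds are pin-transferred and incubated 30 min. Finally, AlphaScreen beads are added and read after 30 min.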
RECQ1 inh-1: inhibitors of human RECQ1 DNA helicase | Potency, µM (highest dose often 57.3 µM), for inactives: at the highest dose activity, negative = inhibition, hits mostly inhibitors | P46063 | RECQ1 DNA unwinding, red fluorescence kinetic read | 240,000 tested, 0.54% active;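 further: plate controls were vehicle for no effect and no enzyme for full effect; nearly all actives have a fitted effect of over 30% in size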
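RECQ1T1 50 nM; forked duplex (20 bp + 30-nt ss tails) 200 nM, ATP 2 mM final; pH 8.0, 2 mM MgCl2, 2.5 ug/ml poly(dI-dC); 15 min compound preincubation; discontinuous kinetic read over 2 h at RT.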
TDP1 block: inhibitors of human tyrosyl-DNA phosphodiesterase TDP1 | AID 485290 | Q9NUW8 | 350,000 tested, 0.28% active | recombinant TDP1, AlphaScreen DNA substrate cleavage | Potency, µM (highest dose often 130 µM), for the others: top-dose activity change, negative = inhibition, hits mostly inhibitors; further: on the % scale 0 is the no-effect control and ±100 the full control effect; nearly all actives have a fitted effect of over 40% in size
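Compounds were preincubated with Tdp1 (1 nM final) for 15 min at room temperature before substrate (15 nM final) started a 5 min reaction; beads (10 ug/ml final) were then added for 10 min before AlphaScreen detection.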
BLM inh-2: confirmation of inhibitors of human Bloom syndrome helicase BLM. shares compounds with BLM inh-1. Potency, µM, for inactives: max response, negative = inhibition, actives largely listed as inhibitors. BLM DNA unwinding, fluorescence quenching, biochemical. AID 2585. 220 tested, 40% active;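 further: strand separation dequenches TAMRA so unwinding raises red fluorescence; series mostly up to about 69 µM; on the % scale 0 is the no-effect control and ±100 the full control effect; nearly all actives have a fitted effect of over 45% in size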
RECQ1 inh conf: confirmation of human RECQ1 helicase inhibitors | shares compounds with RECQ1 inh-1 | RECQ1 helicase DNA unwinding, fluorescence | Potency, µM (highest dose often 229 µM), for the others: at the top dose activity change, negative = inhibition, usual class: inhibitors | 610 tested, 28% active | AID 2708; further: on the % scale 0 is the no-effect control and ±100 the full control effect; nearly all actives have a fitted effect of over 45% in size
RECQ1 ADP FP: displaces ADP in a fluorescence polarization counter-screen for RECQ1 hits; ADP fluorescence polarization displacement counterscreen; Potency, µM (highest dose often 228 µM), without a hit: top-dose activity change, negative = inhibition, actives largely listed as inhibitors; AID 2711; shares compounds with RECQ1 inh-1; 530 tested, 27% active; further: on the % scale 0 is the no-effect control and ±100 the full control effect; nearly all actives have a fitted effect of over 45% in size
RECQ1 inh-2: RECQ1 helicase inhibition confirmed, round 2 | recombinant RECQ1 DNA unwinding, red fluorescence | 1,100 tested, 15% active | AID 504841 | Potency, µM (titrated, usually from 119 µM), for the others: top-dose activity, negative = inhibition, hits mostly inhibitors | shares compounds with RECQ1 inh-1; further: on the % scale 0 is the no-effect control and ±100 the full control effect; nearly all actives have a fitted effect of over 50% in size
L3MBTL1 inh-2: validation of human L3MBTL1 methyl-lysine binding inhibitors; L3MBTL1 methyl-lysine binding inhibition, biochemical qHTS; shares compounds with L3MBTL1 inh-1; 500 tested, 91% active; Potency, µM, hits mostly inhibitors; further: nearly all actives have a fitted effect of over 70% in size
L3MBTL1 ctr: AlphaScreen signal inhibition, L3MBTL1 hit counter-screen; 500 tested, under 10 active; Potency, µM (doses to about 57.1 µM), for inactives: top-dose activity change, negative = inhibition, hits mostly inhibitors; AID 602224; AlphaScreen counterscreen, signal inhibition; shares compounds with L3MBTL1 inh-1; further: 0% is about no effect
Numbers without * were called inactive; i = inactive; ? = inconclusive; · = not tested or not shown; [ ] = dose if it differs, or a comment. Unless noted, the call rests on the fitted dose curve; in most records, active means well fitted curve in the direction sought with a large enough effect; inconclusive means small, poorly fitted or top-dose-only effect, or another doubt; inactive means no such curve, though single readings can be large; an effect the other way counts as inactive or inconclusive. Potency means the concentration at half of the fitted maximal effect.

SMILES	JMJD2E inh	BLM inh-1	APE1 inh	L3MBTL1 inh-1	RECQ1 inh-1	TDP1 block	RECQ1 inh conf	RECQ1 ADP FP	RECQ1 inh-2	others
Cc1ccc(S(=O)(=O)N(CC(=O)Nc2cccc(N(C)S(C)(=O)=O)c2)c2ccc(Cl)c(Cl)c2)cc1	2%	-12%	-3%	-10%	7.1µM*	2%	?	6%[91.9 µM]	-9%
N#C/C(=C\c1cc(Cl)c(OCc2ccc(Cl)cc2)c(Cl)c1)C(N)=O	1%	-14%	1%	·	-1%	·	·	·	·
CN1C(=O)/C(=C/c2coc3ccc(O)cc3c2=O)SC1=S	5%	-2%	4%	-5%	-21%	3%	·	·	·
O=C(OCN1C(=O)c2ccccc2C1=O)c1cc(S(=O)(=O)N2CCOCC2)ccc1F	·	·	-7%	-1%	·	0%	·	·	·
CC(=O)OC1C=C[C@]2(C)C(CC(OC(C)=O)[C@@]3(C)C4=CC(=O)OC(c5ccoc5)[C@]4(C)CCC23)C1(C)C (stereo not given in full)	0%	-3%	17%	·	i	10%[56.1 µM]	·	·	·
Cc1ccc(-n2c(Cc3cccn3C)nnc2SCC(N)=O)cc1	-5%	0%	0%	-4%	i	5%	·	·	·
CN(c1ccccc1)c1ccc(/C=C(\CCC(=O)O)c2nc3ccccc3s2)cc1[N+](=O)[O-]	-6%	22µM*	?	28µM*	?	6%	·	·	13µM*	BLM inh-2=36µM*;L3MBTL1 inh-2=24*;L3MBTL1 ctr=?
c1ccc2c(Nc3ccc4c(c3)OCCO4)c3c(nc2c1)CCC3	-2%	4%	-1%	?	?	3%	·	·	-12%
O=C(Oc1ccccc1)n1c(=S)oc2ccccc21	-17%	1%	-15%	5%	7%	5%	·	·	·
COCCN1C=C(C(=O)OC)C(c2ccc3c(c2)OCO3)C(C(=O)OC)=C1	?	-7%	3%	18%	i	-2%	·	·	·
Cc1ccccc1-c1nc(NCc2cccs2)c2ccccc2n1	·	-14%	?	·	-14%	·	·	·	·
Nc1c(C(=O)NCC2CCCO2)sc2nc3c(c(-c4ccco4)c12)CC/C3=C\c1ccco1 (stereo not given)	7.1µM*	5µM*	2µM*	3.2µM*	2.5µM*	?	·	·	·	BLM inh-2=?
CCNc1ccc2c(Cl)cc(=O)oc2c1	?	0%	-4%	14%	35µM*	6%	·	·	-38%
Cc1ccc2nc(NC(=O)C3CCN(S(=O)(=O)c4cc([N+](=O)[O-])ccc4Cl)CC3)sc2c1	-3%	-13%	?	10µM*	32µM*	-5%	·	·	?	L3MBTL1 inh-2=9.5*;L3MBTL1 ctr=-16%
COc1cc(Cl)c(C)cc1NC(=O)C(OC(=O)CNC(=O)c1ccccc1)c1ccccc1 (stereo not given)	·	·	·	·	·	-2%	·	·	·
